Data taken from the supplement of paper PMC8728848.
The full list was thinned out, with the strongest signals kept by preference.

How the values were obtained:
Assay in all cases: glycan array binding signal (z-score within array); higher = stronger binding
Conditions in all cases: glycan notation: IUPAC condensed, linker removed
[1] = target: Fuc(a1-2)Gal(b1-3)GlcNAc(b1-3)Gal(b1-4)Glc
Procedure, shortened: (§1)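 From the Consortium for Functional Glycomics database, 3228 arrays were curated, keeping only those whose protein sequence was available. Binding is given as a within-array Z-score averaged across arrays sharing a protein sequence and across linkers. Negative Z-scores can be read as non-binding.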

[2] = target: Fuc(a1-2)Gal(b1-4)GlcNAc(b1-3)Gal(b1-4)GlcNAc(b1-2)Man(a1-3)[Fuc(a1-2)Gal(b1-4)GlcNAc(b1-3)Gal(b1-4)GlcNAc(b1-2)Man(a1-6)]Man(b1-4)GlcNAc(b1-4)GlcNAc
Procedure, shortened: as §1

[3] = target: Fuc(a1-2)Gal3S(b1-4)GlcNAc
Procedure, shortened: as §1

Fuc(a1-2)GlcNAc = target: Fuc(a1-2)GlcNAc
Procedure, shortened: as §1

[4] = target: Fuc(a1-2)[Gal(a1-3)]Gal(b1-4)GlcNAc(b1-3)GalNAc
Procedure, shortened: as §1

[5] = target: Fuc(a1-2)[Gal(a1-3)]Gal(b1-4)GlcNAc(b1-3)[Fuc(a1-2)[Gal(a1-3)]Gal(b1-4)GlcNAc(b1-6)]GalNAc
Procedure, shortened: as §1

[6] = target: Fuc(a1-2)[GalNAc(a1-3)]Gal(b1-3)GlcNAc(b1-6)GalNAc
Procedure, shortened: as §1

[7] = target: Fuc(a1-2)[GalNAc(a1-3)]Gal(b1-4)[Fuc(a1-3)]GlcNAc
Procedure, shortened: as §1

[8] = target: Fuc(a1-2)[GalNAc(b1-3)]Gal
Procedure, shortened: as §1

[9] = target: Fuc(a1-3)[Gal3S(b1-4)]GlcNAc
Procedure, shortened: as §1

[10] = target: Fuc(a1-3)[GalNAc(b1-4)]GlcNAc
Procedure, shortened: as §1

[11] = target: Gal(a1-3)Gal(b1-4)[Fuc(a1-3)]GlcNAc(b1-2)Man(a1-3)[Gal(a1-3)Gal(b1-4)[Fuc(a1-3)]GlcNAc(b1-2)Man(a1-6)]Man(b1-4)GlcNAc(b1-4)GlcNAc
Procedure, shortened: as §1

Gal(a1-4)Gal(b1-4)Gal = target: Gal(a1-4)Gal(b1-4)Gal
Procedure, shortened: as §1

Gal(b1-2)Gal = target: Gal(b1-2)Gal
Procedure, shortened: as §1

Gal(b1-3)Gal = target: Gal(b1-3)Gal
Procedure, shortened: as §1

Gal(b1-3)Gal(b1-4)GlcNAc = target: Gal(b1-3)Gal(b1-4)GlcNAc
Procedure, shortened: as §1

Gal(b1-3)GalNAc = target: Gal(b1-3)GalNAc
Procedure, shortened: as §1

Gal(b1-3)GalNAc(b1-3)Gal = target: Gal(b1-3)GalNAc(b1-3)Gal
Procedure, shortened: as §1

[12] = target: Gal(b1-3)GalNAc(b1-3)Gal(b1-4)Glc
Procedure, shortened: as §1

[13] = target: Gal(b1-3)GalNAc(b1-4)Gal(b1-4)Glc
Procedure, shortened: as §1

[14] = target: Gal(b1-3)GalNAc(b1-4)[Neu5Ac(a2-3)]Gal(b1-4)Glc
Procedure, shortened: as §1

[15] = target: Gal(b1-3)[Neu5Ac(a2-6)]GalNAc
Procedure, shortened: as §1

[16] = target: Gal(b1-4)GlcNAc(b1-2)Man(a1-6)[Man(a1-3)]Man(b1-4)GlcNAc(b1-4)GlcNAc
Procedure, shortened: as §1

[17] = target: Gal(b1-4)GlcNAc(b1-3)Gal(b1-4)GlcNAc(b1-2)[Gal(b1-4)GlcNAc(b1-3)Gal(b1-4)GlcNAc(b1-6)]Man(a1-6)[Gal(b1-4)GlcNAc(b1-3)Gal(b1-4)GlcNAc(b1-2)Man(a1-3)]Man(b1-4)GlcNAc(b1-4)GlcNAc
Procedure, shortened: as §1

[18] = target: Gal(b1-4)GlcNAc(b1-3)Gal(b1-4)GlcNAc(b1-2)[Gal(b1-4)GlcNAc(b1-3)Gal(b1-4)GlcNAc(b1-6)]Man(a1-6)[Gal(b1-4)GlcNAc(b1-3)Gal(b1-4)GlcNAc(b1-2)Man(a1-3)]Man(b1-4)GlcNAc(b1-4)[Fuc(a1-6)]GlcNAc
Procedure, shortened: as §1

[19] = target: Gal(b1-4)GlcNAc(b1-3)Gal(b1-4)GlcNAc(b1-3)Gal(b1-4)GlcNAc(b1-2)[Gal(b1-4)GlcNAc(b1-3)Gal(b1-4)GlcNAc(b1-3)Gal(b1-4)GlcNAc(b1-6)]Man(a1-6)[Gal(b1-4)GlcNAc(b1-3)Gal(b1-4)GlcNAc(b1-3)Gal(b1-4)GlcNAc(b1-2)Man(a1-3)]Man(b1-4)GlcNAc(b1-4)[Fuc(a1-6)]GlcNAc
Procedure, shortened: as §1

[20] = target: Gal(b1-4)GlcNAc(b1-3)Gal(b1-4)GlcNAc(b1-3)Gal(b1-4)GlcNAc(b1-3)Gal(b1-4)GlcNAc(b1-3)Gal(b1-4)GlcNAc(b1-3)Gal(b1-4)GlcNAc(b1-2)Man(a1-3)[Gal(b1-4)GlcNAc(b1-3)Gal(b1-4)GlcNAc(b1-3)Gal(b1-4)GlcNAc(b1-3)Gal(b1-4)GlcNAc(b1-3)Gal(b1-4)GlcNAc(b1-3)Gal(b1-4)GlcNAc(b1-2)Man(a1-6)]Man(b1-4)GlcNAc(b1-4)GlcNAc
Procedure, shortened: as §1

[21] = target: Gal(b1-4)GlcNAc(b1-6)Gal(b1-4)GlcNAc
Procedure, shortened: as §1

[22] = target: Gal(b1-4)GlcNAc(b1-6)[Gal(b1-3)]GalNAc
Procedure, shortened: as §1

B1: Epa1-NP (Candida glabrata), Q6VBJ0 (protein)
chain: MILNPALFLNKCVCIYTTLILLLLTNGGYATSSNDISLASKDPTTFPLGCSPDITTPKKGLSMELYSYDFRKKGSYPCWDAAYLDPNYPRTGYKSHRLLAKVDGVTGNINFYYHATKGCTPQLGHLPASYNYPKPLTMTNFTMLLYGYFRPKVTGFHTFTISADDLLFVNFGAGNAFDCCRRDSSADHFGNYQAYAIWGSKTAKDELTVHLDAGVYYPIRLFYNNREYDGALSFTFKTESNENTVSDFSEYFFSLDDTEEGCPGLISYDSSCASVKTSKIIGIDYHTETPNENLVPITKTIYHLGIPCTGTTTTPLCGSGFYDPLANKCVTINTSSTSSVTKTTSHTTSKEVSFHSSISSQKTLIPKSIPSPYGPIKSQSIPTEMETSSEISSSEYAFSDVISTPSHSPYTKKHSSLNSSSYTSTVIHSLTSYSISQGIFSTSLSEQNITSKSSTDKFSTATSMSNNITQSSIIISQFSTNNENYTTTSMHTSSDKISTETLNNSISTTTSILFSNSSTILKNNTTIISSDKDTHYHPVNPTIVCSTNKTEIICASITQPSISNSNNHWSSSVLKFNSTTVRSTLPSSAGSNETSINVPFSSSTESNTSTSSTSTSNSKMVRSTLPSSAGSNETSISVPFSSSTESNTSTSSTSTSNSKMVRSTLPSSAGSNETSINVPFSSSTESNTSTSSTSTSNSKTVRSTPFSSAGIIMTSLSQRNNKSASSYASSNSKCYNTADSCRKVHSTPSYLLTSSYTSEGVDYDCSLVSTKLKINDTNCVNNKHTTKSCLKTSVTTTIPTLEIKTARKSSSNTIGLHSYPTSSPNKSISSAPIIGYISSFKTIKTASPSYQTSDLTTITTITSLNNPGSTAVENTHESNDKSRKTSSNDISSKHSVIKETKDAVESSNKSHQTNTLKCSSIIIASSSHNSYESLGGTTLTLTLSKVYSPQNNDTLPFLEISEVNPSRTVLPESSKMMQYLTSTEERNKTARNTIATNIVSISTFHFEGEGNAIRMGYTQLLLMLIGIIVMNIGT
**Q.** How did the “glycan array binding signal (z-score)” value [1] turn out when B1 was run?
**A.** -0.296

**Q.** And the “glycan array binding signal (z-score)” value [2]?
**A.** -0.277

**Q.** And the “glycan array binding signal (z-score)” value [3]?
**A.** -0.26

**Q.** What about the “glycan array binding signal (z-score)” value (Fuc(a1-2)GlcNAc) of the same binder?
**A.** -0.542

**Q.** And the “glycan array binding signal (z-score)” value [4]?
**A.** -0.269

**Q.** What about the “glycan array binding signal (z-score)” value [5] of the same binder?
**A.** -0.281

**Q.** And the “glycan array binding signal (z-score)” value [6]?
**A.** -0.291

**Q.** And the “glycan array binding signal (z-score)” value [7]?
**A.** -0.283

**Q.** What about the “glycan array binding signal (z-score)” value [8] of the same binder?
**A.** -0.272

**Q.** What about the “glycan array binding signal (z-score)” value [9] of the same binder?
**A.** -0.341

**Q.** And the “glycan array binding signal (z-score)” value [10]?
**A.** -0.265

**Q.** And the “glycan array binding signal (z-score)” value [11]?
**A.** -0.174

**Q.** What about the “glycan array binding signal (z-score)” value (Gal(a1-4)Gal(b1-4)Gal) of the same binder?
**A.** 0.374

**Q.** And the “glycan array binding signal (z-score)” value (Gal(b1-2)Gal)?
**A.** 0.199

**Q.** And the “glycan array binding signal (z-score)” value (Gal(b1-3)Gal)?
**A.** 2.9

**Q.** And the “glycan array binding signal (z-score)” value (Gal(b1-3)Gal(b1-4)GlcNAc)?
**A.** 5

**Q.** And the “glycan array binding signal (z-score)” value (Gal(b1-3)GalNAc)?
**A.** 2.56

**Q.** What about the “glycan array binding signal (z-score)” value (Gal(b1-3)GalNAc(b1-3)Gal) of the same binder?
**A.** 2.91

**Q.** What about the “glycan array binding signal (z-score)” value [12] of the same binder?
**A.** 1.31

**Q.** What about the “glycan array binding signal (z-score)” value [13] of the same binder?
**A.** 8.65

**Q.** What about the “glycan array binding signal (z-score)” value [14] of the same binder?
**A.** 2.27

**Q.** And the “glycan array binding signal (z-score)” value [15]?
**A.** 5.06

**Q.** What about the “glycan array binding signal (z-score)” value [16] of the same binder?
**A.** -0.225

**Q.** And the “glycan array binding signal (z-score)” value [17]?
**A.** 1.54

**Q.** And the “glycan array binding signal (z-score)” value [18]?
**A.** 2.48

**Q.** What about the “glycan array binding signal (z-score)” value [19] of the same binder?
**A.** 2.81

**Q.** And the “glycan array binding signal (z-score)” value [20]?
**A.** 1.3

**Q.** What about the “glycan array binding signal (z-score)” value [21] of the same binder?
**A.** 2.34

**Q.** What about the “glycan array binding signal (z-score)” value [22] of the same binder?
**A.** 2.73
